Screening results as filed in PubChem.
A549 tox – Nrf2 qHTS screen for inhibitors: counterscreen for cytotoxicity | 390,000 tested, 0.16% active | A549 ARE-Fluc cells, CellTiter-Fluor viability, 18-24 h | Potency, µM (highest dose often 46 µM), inactives show at the top dose activity change, negative = cytotoxicity, actives largely listed as inhibitors | AID 504648, 2011; also: % is scaled to controls: 0 for no effect and ±100 for the full control effect
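Cytotoxicity counterscreen: CellTiter-Fluor fluorescence was measured in A549 ARE_Fluc cells after 18-24 h of compound exposure in a concentration series. The subsequent BugLite luminescent read reports ARE-luciferase activity.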
ATXN2 expr inh – Primary qHTS for Inhibitors of ATXN expression. AID 1745845, 2022. Potency, µM (doses to about 57 µM), for the others: top-dose activity change, negative = inhibition, most hits filed as inhibitors. 360,000 tested, 0.72% active. HEK-293 ATXN2-luciferase reporter, luminescence, 24 h; also: % is scaled to controls: 0 for no effect and ±100 for the full control effect; nearly all actives have a fitted effect of over 55% in size
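qHTS (up to 57 uM final) was run with 24 h compound exposure of reporter cells at 37 °C. Each well was multiplexed: SteadyGlo luminescence measured ATXN2-luciferase expression after a fluorogenic Gly-Phe-AFC viability readout (25 uM final).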
HepG2 tox – qHTS for Inhibitors of TGF-b: Cytotox Counterscreen; Potency, µM (doses to about 46.1 µM), for inactives: top-dose activity change, negative = cytotoxicity, most hits filed as cytotoxic; 410,000 tested, 0.76% active; HepG2 CAGA-GFP viability, ATP luminescence, 18 h
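HepG2 CAGA-GFP cells (1000/well, DMEM with 1% FBS) received compound, then TGF-beta at 500 pg/mL final, and were incubated 18 hours at 37 degrees C. Viability was read by CellTiter-Glo luminescence. Media-only wells were set as complete cell-killing and DMSO as no toxicity.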
S2 tox – Viability Counterscreen for Primary qHTS for Inhibitors of ATXN expression; AID 651635, 2014; Potency, µM (top dose mostly 56.7 µM), usual class: cytotoxic; 400,000 tested, 0.49% active; S2 cells (HEK-293 line with an ATXN2-luciferase reporter) viability, CellTiter-Fluor protease fluorescence, 24 h; also: nearly all actives have a fitted effect of over 40% in size
TGFb SMAD3 inh – qHTS for Inhibitors of TGF-b; Potency, µM (doses to about 46.1 µM), for inactives: top-dose activity, negative = inhibition, actives largely listed as inhibitors; 410,000 tested, 1.2% active; HepG2 CAGA-GFP TGF-b/SMAD3 reporter, GFP fluorescence, 18 h; TGF-beta stimulated, 500 pg/mL final; also: % is scaled to controls: 0 for no effect and ±100 for the full control effect; nearly all actives have a fitted effect of over 65% in size
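Smad-responsive CAGA-GFP expression was quantified in HEPG2 cells exposed to compounds and 500 pg/mL final TGF-beta for 18 h at 37 degrees C; unstimulated wells defined full inhibition.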
Nrf2 block – Nrf2 qHTS screen for inhibitors. Potency, µM (series often up to 46 µM), without a hit: at the top dose activity change, negative = inhibition, usual class: inhibitors. AID 504444, 2011. 360,000 tested, 2.1% active. A549 ARE-Fluc reporter, luciferase luminescence, 18-24 h; also: % is scaled to controls: 0 for no effect and ±100 for the full control effect; nearly all actives have a fitted effect of over 60% in size
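A549 ARE_Fluc cells, 5000/well, 5% FBS OPTI-MEM; compounds in dose-response, 18-24 h at 37 °C/5% CO2; CellTiter-Fluor viability read (Ex 405/Em 525), then BugLite luciferase luminescence = Nrf2 activity.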
An asterisk follows results filed as active; i = inactive; ? = inconclusive; . = not tested or not shown; [ ] = remark or other dose. In the library only some 3.8% were active in any assay of this set; here they are far more common. Calls follow the shape of the dose curve; as a rule, active = well fitted curve in the direction sought with a large enough effect; inconclusive = small, poorly fitted or top-dose-only effect, or another doubt; inactive = no such curve, though single readings can be large; an effect the other way counts as inactive or inconclusive. Potency is read from the fitted curve at half-maximal effect.

SMILES | A549 tox | ATXN2 expr inh | HepG2 tox | S2 tox | TGFb SMAD3 inh | Nrf2 block
Cn1c(=O)c2[nH]c(C3CC=CCC3)nc2n(C)c1=O (centres undefined) | -4% | 20% | 4% | i | -5% | ?
Cc1ccc(NCN2C(=O)C(=O)c3ccccc32)nc1 | 5% | -17% | -35% | i | 6.3µM* | -6%
Cc1[nH]c(=O)c(C(=O)/C=C/c2ccccc2F)c2c1CCCC2 | ? | 8.9µM* | -85% | 28µM* | ? | .
CCCc1oc2ccc(NS(=O)(=O)c3ccc(OCC)cc3)cc2c1C(=O)OCC | -8% | . | -103% | . | ? | ?
CN(C)S(=O)(=O)c1ccc(SCC(=O)Nc2cccc(S(=O)(=O)N3CCCC3)c2)nc1 | 2% | . | -35% | . | -13% | -19%
Cc1c(Cl)c([N+](=O)[O-])nn1Cc1ccc(C(=O)Nc2ccc(Cl)cn2)o1 | 3% | -1% | 0% | i | -3% | ?
COc1cccc(N2CCN(C(=O)c3ccc(CS(=O)c4ccccc4Cl)o3)CC2)c1 (centres undefined) | -22% | 0% | -35% | i | 11µM* | ?
CCCCc1c(-c2ccccc2OC)ncn1CCc1cccc(Cl)c1 | . | 0% | . | . | . | .
COc1ccc(-c2csc(NCc3ccco3)n2)cc1C | -4% | 76% | -34% | ? | ? | ?
CC/C(C)=N/Nc1cccc([N+](=O)[O-])c1 | 0% | ? | -4% | i | -8% | -9%
COc1ccc(NC(=O)CSc2nc(-c3cccs3)cc(C(F)(F)F)n2)cc1OC | -14% | -23% | -8% | i | ? | .
Cc1cc(C)n(-c2ccc(C(=O)Nc3ccc(S(=O)(=O)NCc4ccco4)cc3)cc2)n1 | ? | -31% | -22% | i | ? | 26µM*
CCCN1CCC(=NNc2ccc(S(=O)(=O)N3CCOCC3)cc2[N+](=O)[O-])CC1 | -27% | -20% | 14µM* | i | 0% | 20%
CN(C)CC1CCC/C(=C\c2ccc(OC(=O)/C=C/c3ccccc3)cc2)C1=O (centres undefined) | 4% | 25µM* | -3% | . | -11% | 1%
O=C(NCC(O)c1nc2ccccc2[nH]1)c1cc2ccccc2[nH]1 (centres undefined) | . | 10% | 3% | i | -8% | .
CC1(C(=O)NS(=O)(=O)c2ccc(Cl)cc2)CCN1C(=O)C/C=C/c1ccccc1 (centres undefined) | . | ? | -13% | i | -11% | .
O=C(Nc1ccc(Oc2cccc(C(F)(F)F)c2)nc1)c1ccccc1 | -3% | -22% | -10% | i | 0% | ?
N#Cc1ccc(-c2cn(-c3ccccc3)c3[n+]2CCCS3)cc1 | 1% | 1% | -191% | i | -6% | 4%
O=C(NCc1ccc(Cl)s1)C1CCC(=O)N(CCc2cccc(F)c2)C1 (centres undefined) | 0% | 8% | -5% | i | -1% | -16%
C=CC[C@H](CC(=O)N(CCO)Cc1ccccc1)C(=O)NC[C@@H](OC(=O)[C@@H](CC=C)Cc1ccc(F)cc1)c1ccccc1 | -12% | ? | -35% | . | ? | ?
Cc1ccc(C(C)C)c(OCC(=O)Nc2cccc(NC(=O)c3ccco3)c2)c1 | 4% | ? | -35% | ? | ? | -12%
COc1ccc(S(=O)(=O)Nc2cccc3cccnc23)cc1 | ? | . | -33% | . | 7.1µM* | ?
CC[C@@H](C)[C@H](NC(=O)OC(C)(C)C)c1nnc(S(=O)(=O)Cc2cc(C)ccc2C)o1 | ? | ? | -95% | . | ? | ?
O=C(Cc1cccc2ccccc12)NCC(=O)N1CCN(Cc2cccc(C(F)(F)F)c2)CC1 | -13% | . | -36% | i | 11µM* | 21µM*
CC(=O)N1CCC[C@H]1C(=O)NCC1Cc2cc(-c3cnccn3)cc(Cl)c2O1 (some centres undefined) | . | . | . | i | . | .
SMILES | A549 tox | ATXN2 expr inh | HepG2 tox | S2 tox | TGFb SMAD3 inh | Nrf2 block
O=C(/C=C/c1cccc(Cl)c1)c1ccc([N+](=O)[O-])o1 | ? | 4.5µM* | 13µM* | 8.9µM* | 3.5µM* | ?
CC12CCC(=O)C=C1CCC1C2CCC2(C)C(c3csc(N)n3)CCC12 (centres undefined) | ? | ? | 8% | ? | 13µM* | 18µM*
CCOc1ccc(NC(=O)CSc2nnc(-c3ccc(OCC)cc3)o2)cc1 | 15% | 7% | 1% | i | 3% | 1%
COc1ccc(C)cc1NS(=O)(=O)c1ccc(-c2cnc(C3CC3)o2)cc1 | ? | 0% | -2% | ? | 3.5µM* | ?
O=S(=O)(c1ccccc1)N1CCN(CC(O)COc2ccc3c(c2)CCC3)CC1 (centres undefined) | -21% | -12% | -24% | i | -8% | 16µM*
Cc1ccc(Nc2nnc(-c3ccc(C)c(S(N)(=O)=O)c3)c3ccccc23)cc1 | -2% | -26% | 8% | i | 10µM* | .
CC(=O)OCCCNc1cc(Sc2nc3ccccc3s2)c2nonc2c1[N+](=O)[O-] | -6% | 16µM* | -4% | . | ? | 12%
COc1cc(OC)cc(-c2cc3nc(C)c(CCC(=O)NCCc4cccc(C)c4)c(C)n3n2)c1 | -6% | -18% | 1% | i | 0% | 10µM*
Cc1ccc(O)c(-c2cc3ccccc3[nH]2)c1 | -4% | 51% | -64% | i | 16µM* | ?
COc1cccc(/C=N/NC(=O)c2c(-c3ccccc3)noc2C)c1OC | 3% | 1% | -27% | i | ? | -2%
CCN(CC)c1nc(-c2ccccn2)nc(-c2ccccc2)c1C#N | -17% | 4.5µM* | -36% | ? | ? | ?
COc1ccc(NC(=O)N(C)C[C@@H]2OCc3ccccc3-c3c(n(C)c4ccccc34)C(=O)N([C@H](C)CO)C[C@H]2C)c(OC)c1 | . | ? | 9% | ? | -3% | .
COc1ccc(NS(=O)(=O)c2ccc3[nH]c4c(c3c2)CCCC4)cc1Cl | -1% | ? | -109% | ? | ? | -24%
CCc1nc(N2CCN(C(=O)CCCl)CC2)c2c3c(sc2n1)CCCC3 | . | . | -21% | i | -6% | .
Cc1ccc(Nc2nc(Nc3ccc(C)cc3)nc(SC3=NCCS3)n2)cc1 | -22% | -27% | -26% | ? | ? | ?
CC(C)Oc1ccc(CNC(=O)c2ccc3nc(SCc4ccc(F)cc4)n(C)c3c2)cc1 | 2% | . | -6% | . | -4% | 11%
